In PubChem BioAssay (NCATS):
Results filed as inconclusive are left out. Active and inactive are the calls of the source. Unless noted, the call rests on the fitted dose curve; in most records, active means well fitted curve in the direction sought with a large enough effect; inconclusive means small, poorly fitted or top-dose-only effect, or another doubt; inactive means no such curve, though single readings can be large; an effect the other way counts as inactive or inconclusive.

How the values were obtained:
[1] = Cell Viability - BJ (AID 421; calls by dose curve;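 further: potency means the concentration at half of the fitted maximal effect; cells exposed to compound for 40 hours at 37 °C before readout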); details: BJ fibroblast viability, qHTS
In short: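 Cytotoxicity as drop in intracellular ATP (CellTiter-Glo, 20 min RT) after 40 hr compound exposure of BJ fibroblasts at 37 °C. Titrations scaled between DMSO and 100 uM tamoxifen, Hill-fitted for AC50.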

[2] = Cell Viability - Jurkat (AID 426;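 active means dose-dependent loss of cell ATP signal giving a full or clear fitted curve, ranked by lower potency value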; further: potency means the concentration at half of the fitted maximal effect); details: qHTS
In short: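 Jurkat (clone E6-1, human T-cell leukemia) cells, 5000/well in complete medium, were exposed to compound for 40 hr at 37 °C. Viability was read as intracellular ATP by CellTiter-Glo luminescence; AC50 came from Hill fits of concentration-response data.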

[3] = Cell Viability - Hek293 (AID 427;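 active means compounds whose dose-response curve shows a full or clear partial loss of cell viability, called from curve shape rather than a numeric limit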;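 further: potency means the concentration at half of the fitted maximal effect; cells exposed to compound for 40 hours at 37 °C before reading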); details: qHTS
In short: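 Luminescent ATP content (CellTiter-Glo, 20 min at room temperature) was measured after a 40 hr, 37 °C compound exposure of HEK293 cells. AC50 values came from Hill-equation fits of qHTS concentration-response data normalized to DMSO and 100 uM tamoxifen.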

[4] = Cell Viability - MRC5 (AID 434; calls by dose curve;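 further: potency means the concentration at half of the fitted maximal effect; potency reflects cytotoxicity seen as loss of intracellular ATP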); details: MRC5 lung fibroblast viability, qHTS
In short: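 MRC5 normal human lung fibroblasts, 1500 cells/well, exposed to compound for 40 hr at 37 C. Cellular ATP was read by CellTiter-Glo luminescence; data normalized to DMSO and 100 uM tamoxifen, with AC50 from Hill fits.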

[5] = Cell Viability - SK-N-SH (AID 435; calls by dose curve;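 further: potency means the concentration at half of the fitted maximal effect; compound exposure lasted 40 h at 37 °C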); details: SK-N-SH neuroblastoma cell viability qHTS
In short: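 Luminescent ATP signal served as the viability read-out after 40 hours of compound treatment of human neuroblastoma SK-N-SH cells. Concentration-response data, scaled between DMSO and 100 uM tamoxifen, gave AC50 values by standard Hill modeling.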

[6] = target: Mitogen-activated protein kinase 10 (Mus musculus) (UniProt Q61831); experiment: JNK3 AlphaScreen Assay (AID 530; active means well fitted curve in either direction with a large enough effect, not every such curve was filed as active;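 further: kinase came from lysate of stimulated human HepG2 cells; signal reports phosphorylation of biotinylated GST-cJun 1-79 at Ser73 with 10 µM ATP; on the % scale 0 is the no-effect control and ±100 the full control effect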)
In short: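 qHTS format: compounds tested as titrations against IL-1beta/TNF-alpha-activated HepG2 lysate JNK3 with biotin-GST-cJun substrate and 10 uM ATP at room temperature. Loss of anti-phospho-cJun AlphaScreen signal indicates inhibition.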

[7] = Cell Viability - HUV-EC-C (AID 542); further: on the % scale 0 is the no-effect control and ±100 the full control effect; nearly all actives have a fitted effect of over 35% in size
In short: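 HUV-EC-C normal human vascular endothelial cells, 1000 cells/well, pre-incubated 5 hr at 37 °C, then exposed to compounds for 40 hr at 37 °C in complete medium. Viability measured as intracellular ATP by CellTiter-Glo luminescence; AC50 from Hill fits.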

[8] = Cell Viability - H-4-II-E (AID 543); further: on the % scale 0 is the no-effect control and ±100 the full control effect; nearly all actives have a fitted effect of over 35% in size
In short: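 Rat hepatoma H-4-II-E cells (1500/well) were plated, incubated 5 hr at 37 °C, then exposed to compounds for 40 hr at 37 °C. Cellular ATP was read by CellTiter-Glo luminescence; AC50 came from Hill-equation fits of concentration-response data.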

[9] = Cell Viability - SH-SY5Y (AID 544); further: nearly all actives have a fitted effect of over 55% in size
In short: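 Human neuroblastoma SH-SY5Y cells (1500/well) in complete medium were exposed to compounds for 40 hr at 37 °C; intracellular ATP was then quantified by CellTiter-Glo luminescence after 20 min at room temperature. AC50 came from Hill-equation concentration-response fits.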

[10] = Cell Viability - Renal Proximal Tubule (AID 545); details: renal proximal tubule cells viability, primary cells of rat origin; at 91.7 µM (top of the series); further: nearly all actives have a fitted effect of over 40% in size
In short: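 Luminescent ATP signal (CellTiter-Glo) served as the viability read-out after 40 hr compound exposure of freshly isolated rat proximal tubule cells at 37 °C. Concentration-dependent ATP loss was fitted with the Hill equation to give AC50.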

[11] = Cellular Toxicity (caspase-3) HepG2 (AID 654);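 further: cells exposed to compound for 16 hours before reading; 0% = DMSO alone and 100% = caspase signal from 100 µM tamoxifen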
In short: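 HepG2 cells (1500/well) in complete medium were treated with compounds for 16 hr at 37 °C. Caspase-3/7 activity was then read as luminescence from peptide-aminoluciferin cleavage. AC50 came from Hill fits, normalized to DMSO and 100 uM tamoxifen.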

[12] = Cellular Toxicity (caspase-3) Jurkat (AID 655); details: Jurkat caspase-3 activation, luminescence, DMSO = 0%, tamoxifen = 100%; at 92.2 µM (top of the series);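 further: cells exposed to compound for 16 h at 37 °C before reading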
In short: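 5000 Jurkat cells/well; compound 16 hr, 37 °C; Caspase-Glo 3/7 added, 20 min RT; luminescence read. Norm: DMSO = 0%, tamoxifen 100 uM = 100%. AC50, Hill model.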

[13] = Cellular Toxicity (caspase-3) HUV-EC-C (AID 656)
In short: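 qHTS; HUV-EC-C, 1000 cells/well; 5 hr settle, 16 hr cmpd, 37°C; Caspase-Glo 3/7, 20 min RT; luminescence. Norm: DMSO = 0%, tamoxifen 100 uM = 100%. Hill-fit AC50.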

[14] = Cellular Toxicity (caspase-3) SHSY5Y (AID 657)
In short: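 qHTS, SH-SY5Y, 1500 cells/well, 5 h pre-incubation 37 °C; compound 16 h 37 °C; Caspase-Glo 3/7 1 h RT; luminescence. Norm.: DMSO = 0, 10 uM staurosporine = 100%. Hill fit → AC50.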

[15] = Cellular Toxicity (caspase-3) BJ (AID 658);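 further: 0% = DMSO basal and 100% = 10 µM staurosporine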
In short: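 BJ human foreskin fibroblasts, 1000 cells/well, treated 16 hours at 37 °C in complete medium; caspase 3/7 activity by Caspase-Glo luminescence after 1 hr at room temperature. Normalized to DMSO and 10 uM staurosporine; AC50 from Hill fits.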

[16] = Cellular Toxicity (caspase-3) MRC-5 (AID 659);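 further: 0% = DMSO basal and 100% = 10 µM staurosporine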
In short: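 MRC-5 human normal lung fibroblasts, 1500 cells/well, treated 16 h at 37 °C in complete medium. Caspase 3/7 measured by Caspase-Glo luminescence after 1 h at room temperature. Normalized to DMSO and 10 uM staurosporine; AC50 from Hill fit.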

[17] = Cellular Toxicity (caspase-3) Mesangial (AID 660)
In short: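 Human renal glomerular mesangial cells (1000/well) were treated with compounds for 16 h at 37 °C in complete medium, then caspase 3/7 activity was read by Caspase-Glo luminescence. Data were normalized to DMSO and 100 uM tamoxifen; AC50 from Hill fits.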

[18] = Cellular Toxicity (caspase-3) SK-N-SH (AID 661);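 further: 0% = DMSO basal and 100% = 10 µM staurosporine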
In short: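 SK-N-SH human neuroblastoma cells (1500/well) were treated with compounds for 16 hr at 37 °C in complete medium; caspase 3/7 activity was read by Caspase-Glo luminescence. AC50 came from Hill fits of data normalized to DMSO and 10 uM staurosporine.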

[19] = Cellular Toxicity (caspase-3) H-4-II-E (AID 663); details: Potency: caspase-3 activation;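 further: cells exposed to compound for 16 hr before readout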
In short: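 Rat hepatoma H-4-II-E cells (1500/well) plated 5 hr, then exposed to compound titrations for 16 hr at 37 °C. Caspase-Glo 3/7 luminescence read after 20 min at RT; data normalized to DMSO and 100 uM tamoxifen, AC50 from Hill fits.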

[20] = Cellular Toxicity (caspase-3) Hek293 (AID 664);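 further: cells exposed to compound for 16 h at 37 °C before readout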
In short: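 HEK293 cells were exposed to compounds in complete medium for 16 hr at 37 °C, then caspase-3/7 activity was read by Caspase-Glo 3/7 luminescence after 20 min at room temperature. Data normalized to DMSO and 100 uM tamoxifen; AC50 from Hill fits.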

[21] = Cellular Toxicity (caspase-3) N2a (AID 665);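 further: compound exposure lasted 16 h at 37 °C before readout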
In short: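 Mouse N2a neuroblastoma cells (1500/well) were treated with compounds for 16 h at 37 °C, then caspase-3/7 activity was read by Caspase-Glo luminescence after 1 h at room temperature. Data were normalized to DMSO and 10 uM staurosporine; AC50 from Hill fits.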

[22] = Cellular Toxicity (caspase-3) NIH 3T3 (AID 666);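 further: caspase signal read after 16 h compound exposure; 0% = DMSO basal and 100% = 100 µM tamoxifen stimulation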
In short: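 Mouse NIH 3T3 fibroblasts (1000 cells/well) were treated with compound for 16 hr at 37°C in complete medium; caspase-3/7 activity was read by Caspase-Glo luminescence. Normalized to DMSO and 100 uM tamoxifen; AC50 from Hill fits.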

[23] = Cellular Toxicity (caspase-3) Renal Proximal Tubule (AID 667);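 further: cells exposed to compound for 16 hours at 37 °C before detection; 0% = DMSO basal and 100% = 10 µM staurosporine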
In short: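 AC50 derived by standard Hill fit of concentration-response data, normalized between DMSO basal and 10 uM staurosporine as 100% stimulation. Cells: primary rat kidney proximal tubule, 16 h treatment at 37 °C.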

[24] = Cell Viability - LYMP2-001 (AID 921);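 further: cells exposed to compound for 24 h at 37 °C; 0% = DMSO only and full inhibition = tetraoctylammonium bromide control wells; nearly all actives have a fitted effect of over 70% in size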
In short: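 Steps: seed 2500 lymphoblastoid cells/well; 5 hr, 37 C; add compound; 24 hr, 37 C; CellTiter-Glo reagent, 30 min room temperature; read luminescence. Concentration-response modeled by Hill equation for AC50.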

[25] = MultiTox-Fluor Cytotoxicity Assay - LYMP1-001 - Dead Cells (AID 946)
In short: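 Cytotoxicity as increased dead-cell protease fluorescence (bis-AAF-R110, 485/520 nm), read 60 min after MultiTox-Fluor reagent. Human lymphoblastoid line exposed 16 h; Hill-fitted AC50, with DMSO as 0% and 15 uM tetraoctylammonium bromide as 100%.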

[26] = MultiTox-Fluor Cytotoxicity Assay - LYMP1-001 - Live Cells (AID 947);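 further: 0% = DMSO only and full inhibition = tetraoctylammonium bromide control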
[27] = Cell Viability - LYMP1-002 - Assay at 16 hr (AID 948);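 further: 0% = DMSO alone and full effect = 92 µM tetraoctylammonium bromide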
In short: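 Seed 2500 LYMP1-002 cells per well in complete medium and hold 5 hr at 37 C. Add compound across a concentration series and incubate 16 hr at 37 C. Add CellTiter-Glo, wait 30 min at room temperature, read luminescence.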

[28] = MultiTox-Fluor Cytotoxicity Assay - LYMP1-002 - Live Cells (AID 955); further: on the % scale 0 is the no-effect control and ±100 the full control effect
In short: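 Human lymphoblastoid LYMP1-002 cells, 2500/well in complete medium, rested 5 hr at 37 C, then exposed to compounds for 16 hr at 37 C. Live-cell protease cleavage of GF-AFC read by fluorescence (Ex/Em 405/510) after 60 min at room temperature; AC50 from Hill fits.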

[29] = MultiTox-Fluor Cytotoxicity Assay - LYMP1-003 - Dead Cells (AID 961); further: nearly all actives have a fitted effect of over 70% in size
In short: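 Dead-cell protease release, detected as bis-AAF-R110 fluorescence at 485/520 nm, was measured in LYMP1-003 cells after 16 h compound treatment at 37 C. AC50 values came from Hill-modeled qHTS curves normalized to DMSO (0%) and 15 uM tetraoctylammonium bromide (100%).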

[30] = MultiTox-Fluor Cytotoxicity Assay - LYMP1-003 - Live Cells (AID 962);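 further: 0% = DMSO only and full loss = 92 µM tetraoctylammonium bromide; cytotoxic hits lower the live-cell protease signal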
In short: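 LYMP1-003 human lymphoblastoid cells (2500/well) in complete medium were preincubated 5 hr at 37 C, then exposed to compounds for 16 hr at 37 C. Live-cell protease cleavage of GF-AFC read by fluorescence (Ex/Em 405/510); AC50 from Hill fits.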

C[C@H](CCC(=O)O)[C@H]1CC[C@H]2[C@@H]3CC[C@@H]4C[C@H](O)CC[C@]4(C)[C@H]3CC[C@]12C
inactive: Potency [1] > 92 µM | Potency [2] > 92 µM | Potency [3] > 92 µM | Potency [4] > 92 µM | Potency [5] > 92 µM | Potency [6] | outcome [7] | Potency [8] | Potency [9] | activity change, negative = cytotoxicity [10] -4.96% | outcome [11] | caspase-3 activation [12] -0.354% | outcome [13] | outcome [14] | outcome [15] | outcome [16] | outcome [17] | outcome [18] | Potency [19] | outcome [20] | outcome [21] | outcome [22] | outcome [23] | Potency [24] | Potency [25] | Potency [26] | Potency [27] | Potency [28] | Potency [29] | Potency [30]
